Source: PubChem BioAssay AID1671194 (National Center for Advancing Translational Sciences (NCATS), 2021)
Out of some 140,000 compounds screened, about 240 (0.17%) were called active. About 9% were inconclusive and are not listed. The call rests on the fitted dose curve; in most records, active means well fitted inhibition curve with a large enough effect; inconclusive means small, poorly fitted or top-dose-only effect; inactive means no such curve, though single readings can be large or run the other way. The full list was thinned out, with actives kept by preference.

assay: Primary qHTS assay for inhibitors of alpha-synuclein gene (SNCA) expression; settings: HEK-293 SNCA-luciferase knock-in, luminescence, 24 h; series mostly up to 57.2 µM; further: nearly all actives have a fitted effect of over 45% in size
Potency means the concentration at half of the fitted maximal effect.

Potency, active:
CC(=O)c1cnc2ccc(-c3cc(Cl)c(O)c(Cl)c3)nc2c1NC1CCC(CN(C)C)CC1 (stereo not drawn) 0.027 µM
Cc1cccc(-c2nc3ccc(C(=O)N4CCCCC4)cc3o2)n1 7.94 µM
O=C1NCCc2[nH]c(-c3ccncc3)cc21 3.41 µM
Cc1cccc(-n2ccnc2SCC(=O)Nc2cccc3ccccc23)c1C 20 µM

Potency, inactive:
Cc1c(Cl)cccc1NC(=O)N(C)CC1CCOC1 (stereo not drawn)
Cn1cccc1C(=O)N1C[C@@H](COc2ccccc2)[C@H](C(N)=O)C1
O=C1NCCCCCN(C(=O)Cc2ccccc2)[C@@H]2C[C@@H](C(=O)N3CCc4ccccc4C3)C[C@H]12
CC(C)(C)C(=O)N1CCc2nc(-c3ccc(Cl)cc3)nc(-c3ccccc3)c2C1
Oc1ccccc1CN1CCOC[C@H]1c1ncc(-c2ccc(C(F)(F)F)cc2)[nH]1
COc1ccc(-c2ccnc(N[C@H]3CO[C@H]4[C@@H]3OC[C@H]4OC(=O)Nc3cccc4ccccc34)n2)cc1
O=C(NCCc1ccccc1)C1=NO[C@@H]2CN(Cc3ccc(F)cc3)C[C@H]12
COC[C@H]1CCCN1C(=O)C[C@@H]1C[C@H]2O[C@H](CNC(=O)N[C@@H](C)c3ccccc3)[C@@H](O)[C@H]2O1
CCOc1cccc(CN2CCC3(CC2)CN(C)CC3COC)c1 (stereo not drawn)
O=C1CCN(S(=O)(=O)c2ccc3c(c2)CCC3)CCCC(c2nc(-c3cnccn3)no2)CCN1 (stereo not drawn)
O=C1[C@@H]2C[C@@H](O)CN2C2(CN(C3CCC3)C2)C(=O)N1Cc1ccccc1
O=C(NCc1cccc(F)c1)c1cccnc1N1CC2CC(C1)[C@H]1CCCC(=O)N1C2 (stereo partly drawn)
O=C1Nc2ccccc2C2(CCN(S(=O)(=O)c3cccc(C(F)(F)F)c3)C2)O1 (stereo not drawn)
COc1ccc(OCC2CCN(CC3(O)CCCNC3)CC2)cc1 (stereo not drawn)
COc1cccc([S+](=O)([O-])N2CCC3(CC(c4cccnc4)=NO3)C2)c1 (stereo not drawn)
CCOC(=O)C1CCCN(C(=O)Cc2ccc(N(Cc3cccc(F)c3)C(=O)c3ccco3)cc2)C1 (stereo not drawn)
CCc1nc2c(c(-c3ccc(O)cc3)n1)CCN(Cc1cccc(OC)c1)CC2
CCOc1ccc2c(n1)CCN(C(=O)NC1CCCCC1)C2
Cc1ccc(CN2CCOc3cc([S+](=O)([O-])N(C)C)ccc3C2)c(F)c1
CCOc1cccc(CNC(=O)CC2CCCCN(Cc3ccccc3)C2=O)c1 (stereo not drawn)
Cc1cc(C)cc(-n2ccnc2SCC(=O)Nc2nc3ccccc3s2)c1
Cc1ccc2c(C(=O)N3CCCC(C#N)C3)cc(-c3cnn(C(C)C)c3)nc2c1 (stereo not drawn)
O=C1CC2(CCN(C(=O)C3CCCN3C(=O)Cc3ccccn3)CC2)Oc2ccccc2N1 (stereo not drawn)
CCS(=O)(=O)NCC1(COc2ccc(C(F)(F)F)cn2)C[C@@H](O)[C@@H](O)C1 (stereo partly drawn)
Cn1nc(C2CC2)cc1NC(=O)c1ccc(C(F)(F)F)cc1
CN(C)c1ccc(CN[C@H]2[C@H](O)[C@@H](N3CCC(Cc4ccccc4)CC3)[C@@H]3OC[C@H]2O3)cc1
COc1ccc2[nH]cc(CCNc3cc(-c4ccccc4CN(C)C)ncn3)c2c1
CCCNC(=O)C(NC(=O)c1ccccc1C)C1CCN(C(=O)c2ccc(OC)cc2)CC1 (stereo not drawn)
COc1ccccc1Nc1ccnc(N2CCC(C(=O)N3CCC(c4ccccc4)CC3)CC2)n1
COc1ccc(CC(=O)N2CC[C@@H](CC(=O)O)[C@@H](CCN(C)c3ccccc3)C2)cc1
COc1ccccc1-n1c(=O)c(C(=O)N2CCN(C(=O)Cc3ccc(F)cc3)CC2)nc2cccnc21
O=S(=O)(c1cccc(F)c1)N1CC[C@@H]2COCCN(Cc3cccnc3)[C@@H]2C1
COc1ccc(CN2CCN(c3ccccc3)CC2C)c(OC)c1OC (stereo not drawn)
COc1ccc(-c2cc(N3CCCC(NC(=O)c4cccc(Cl)c4)C3)n[nH]2)cc1 (stereo not drawn)
Cc1noc([C@@H]2CN(CCCc3ccccc3)C[C@H]2CO)n1
CCn1ccc(C(=O)N2CCC(C3CCN(C(C)=O)CC3)C2)n1 (stereo not drawn)
COC(=O)N1CCN(C(=O)c2cccc(-c3ccccc3OC)c2)CC1
CCN(CC)Cc1ccc2c(c1)CN(C(=O)Cc1c[nH]c3ccccc13)CCO2
COc1cccc(-c2ccnc3nc(Cc4cc(F)cc(F)c4)nn23)c1
COc1cccc(CC(=O)NC2CCN(c3cc(-c4ccc(F)cc4)[nH]n3)C2)c1 (stereo not drawn)
COc1ccccc1-c1cc(C(=O)NCCSC)nn2cccc12
O=C(NC1CCCCC1)[C@H]1O[C@H](CCN2CCNCC2)CC[C@@H]1O
CC[C@H]1CN(C(=O)c2ccc(F)cc2)CC[C@H]1CC(=O)N[C@@H](CO)CC(C)C
CC1=C[C@@H](CNC(=O)Nc2ccccc2)[C@H](C(C)C)C[C@H]1CC(=O)NCCN(C)C
CC(C)CNC(=O)C1CCCN(c2nccc(Nc3ccccc3F)n2)C1 (stereo not drawn)
CCOc1ccc(N(CC)C(=O)C2CCN(S(=O)(=O)c3cccc4nonc34)CC2)cc1
COc1ccc(-c2ccc3c(n2)CN(CCOc2ccccc2)C(=O)CO3)cc1F
O=C(NCCc1ccccc1)c1ccc2nnc(C3CCCC3)n2c1
COc1ccc(-c2nc(CN3CCOC(CN)C3)c(C)o2)c2ccccc12 (stereo not drawn)
O=C1NCc2ccccc2CC12CCCN2Cc1ccccc1OC(F)(F)F (stereo not drawn)
COc1cccc(CNC(=O)c2cc(-c3cccnc3)nc3c2cnn3C)c1
CC(C)(C)c1csc(NC(=O)c2ccc3c(c2)OCCN(C2CCC2)C3)n1
COCCN1C[C@H]2CN(C)c3ccccc3[C@@H]2N(C(=O)CC2CCCC2)CCC1=O
C=CCn1nc(C(=O)N2CCOCC2)c2c1CCC(NCC1(c3ccccc3)CCCCC1)C2 (stereo not drawn)
Cc1ccc(C(=O)N2CCC(N3CC4CC(C3)[C@H]3CCCC(=O)N3C4)CC2)s1 (stereo partly drawn)
O=C(CSc1nccn1-c1ccc(F)cc1)Nc1cccc2ccccc12
Cc1cn2nc(C(=O)Nc3ccc(F)cc3C)cc2c(N(C)Cc2ccccc2)n1
COc1cccc(C(=O)N2CCCC(C(=O)N3CCC(c4nc5ccncc5[nH]4)C3)C2)c1 (stereo not drawn)
Cc1nn2c(c1-c1ccccc1-c1ccccc1)N(C(=O)CN1CCOCC1)CCC2
